Screens (PubChem BioAssay)
DSG3 Ab inh: blocks pemphigus antibody binding to human desmoglein-3; P32926; DSG3-coupled beads, scFv-anti-DSG3-GFP binding, flow cytometry; active compounds read low; binding (percent of control), % at 10 µM; actives 0.48% (n = 310,000);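 active = binding more than 3 SD below its plate's average and above zero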;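 note: hits lower antibody fragment binding to DSG3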
PAFAH2 FP inh: PAFAH2 (human) inhibition; inhibition, % at 3.39 µM; recombinant PAFAH2, FP-rhodamine activity probe, fluorescence polarization; actives 0.99% (n = 340,000);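 active = inhibition above the mean over all tested compounds plus 3 SD, cut at about 30% in these data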;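 note: inhibitors block probe labeling of enzyme so polarization drops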
PAFAH1B3 inh: inhibitors of human PAFAH1B3. Q15102. recombinant PAFAH1B3, FP-rhodamine probe, fluorescence polarization. inhibition, % at 3.39 µM. actives 0.28% (n = 340,000). AID 492972;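 active = inhibition above the screen-wide average of all tested compounds plus 3 SD, cut at about 25% in these data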
PAFAH1B2 FP inh: blocks human PAF acetylhydrolase 1b catalytic subunit 2; AID 492953; recombinant PAFAH1B2, FP-rhodamine activity probe, fluorescence polarization; actives 1.2% (n = 340,000); inhibition, % at 3.39 µM;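 active = inhibition above the mean of all tested compounds plus 3 SD, cut at about 24% in these data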
PfM18AAP inh-1: blocks P. falciparum M18 aspartyl aminopeptidase. inhibition, % at 7.35 µM. recombinant PfM18AAP, H-Glu-NHMec fluorogenic cleavage. actives 1.2% (n = 290,000);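 active = inhibition above the campaign mean inhibition over all tested compounds plus 3 SD, cut at about 28% in these data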
pPAFAH inh: inhibitors of human plasma PAF acetylhydrolase (pPAFAH). Q13093. recombinant pPAFAH, FP-rhodamine probe fluorescence polarization. inhibition, % at 3.39 µM. actives 1.5% (n = 330,000);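 active = inhibition above the mean inhibition across the screen plus 3 SD, cut at about 25% in these data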;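 note: inhibitors block binding of the rhodamine activity-based probe so polarization drops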
Target sequence (Q13093 whole entry, looked up): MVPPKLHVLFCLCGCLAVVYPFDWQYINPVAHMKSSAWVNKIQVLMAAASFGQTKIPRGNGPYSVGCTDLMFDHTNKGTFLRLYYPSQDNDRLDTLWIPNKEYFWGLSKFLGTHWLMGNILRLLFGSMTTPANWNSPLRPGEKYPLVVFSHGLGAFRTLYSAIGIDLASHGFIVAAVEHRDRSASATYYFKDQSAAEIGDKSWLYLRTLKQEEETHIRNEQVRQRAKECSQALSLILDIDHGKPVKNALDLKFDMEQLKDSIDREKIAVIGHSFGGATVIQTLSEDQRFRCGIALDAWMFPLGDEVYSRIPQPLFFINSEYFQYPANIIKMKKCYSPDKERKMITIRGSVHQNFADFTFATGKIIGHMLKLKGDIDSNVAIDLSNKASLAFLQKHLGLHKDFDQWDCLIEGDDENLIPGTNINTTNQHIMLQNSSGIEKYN
PfM18AAP inh-2: confirmation of Plasmodium falciparum M18 aspartyl aminopeptidase inhibitors. shares compounds with PfM18AAP inh-1. recombinant PfM18AAP, H-Glu-NHMec fluorogenic cleavage. inhibition, % at 7.35 µM. actives 28% (n = 2,400);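 active = mean inhibition over replicate wells above the hit cutoff set for the earlier primary screen, cut at about 29% in these data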
CTSL1 counter: Cathepsin L (human) inhibition, confirmation; shares compounds with PfM18AAP inh-1; purified cathepsin L1, Z-Leu-Arg-MCA fluorescence; inhibition, % at 5.96 µM; 2,400 tested, under 10 active; AID 2178;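 active = average inhibition across replicates above the hit cutoff set in the earlier primary screen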
Target sequence (P07711 whole entry, looked up): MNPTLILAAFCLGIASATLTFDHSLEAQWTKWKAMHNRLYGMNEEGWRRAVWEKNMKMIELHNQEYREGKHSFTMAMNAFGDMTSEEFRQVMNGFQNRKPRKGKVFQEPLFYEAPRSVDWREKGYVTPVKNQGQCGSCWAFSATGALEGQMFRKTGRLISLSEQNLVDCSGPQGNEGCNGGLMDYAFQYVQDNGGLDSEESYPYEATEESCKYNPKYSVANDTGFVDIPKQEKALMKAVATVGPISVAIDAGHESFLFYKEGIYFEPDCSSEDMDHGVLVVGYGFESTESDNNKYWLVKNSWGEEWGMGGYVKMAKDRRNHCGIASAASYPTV
Each line names hits and unclear results; the compound was inactive in the other large screens (follow-up assays come after a bar, where shown). In the library only some 3.8% were active in any assay of this set; here they are far more common.

Cc1ccc(NC(=O)CCc2ccc(C)o2)cc1	none
Cc1ncc(CO)c(/C=N/NC(=O)c2cc(O)c(O)c(O)c2)c1O	PfM18AAP inh-1 58 (no result: DSG3 Ab inh, PAFAH2 FP inh, PAFAH1B3 inh, PAFAH1B2 FP inh, pPAFAH inh) | PfM18AAP inh-2 36 | CTSL1 counter inactive
COc1cc(NC(=O)COC(=O)CCOc2ccc(C)cc2)cc(OC)c1	none
N/C(=N\OC(=O)CC1CCCCC1)c1ccc([N+](=O)[O-])cc1	none
COc1cccc(NC(=O)Nn2cnnc2)c1	PfM18AAP inh-1 63 (no result: pPAFAH inh) | PfM18AAP inh-2 49 | CTSL1 counter inactive
O=c1cc(O)nc(SCc2ccccc2)n1-c1ccccc1	none
O=C1NC(C(=O)O)=CC(c2ccc([N+](=O)[O-])cc2)N1 (centres undefined)	none
Cc1oc(-c2ccc3c(c2)OCCO3)cc1C(=O)NC(CCC(=O)O)C(=O)O (centres undefined)	PfM18AAP inh-1 38 (no result: DSG3 Ab inh) | PfM18AAP inh-2 inactive | CTSL1 counter inactive
O=[N+]([O-])c1ccc(N/N=C/c2ccc[nH]2)cc1	PfM18AAP inh-1 35 | PfM18AAP inh-2 inactive | CTSL1 counter inactive
COc1ccccc1C1(O)C(=O)Nc2ccccc21 (centres undefined)	none
Oc1c(C=NCc2ccccc2)sc2ccccc12	none
Cc1ccc(-c2nc(N/N=C/c3ccncc3)c3ccccc3n2)cc1	PfM18AAP inh-1 43 | PfM18AAP inh-2 inactive | CTSL1 counter inactive
S=c1nc(-c2ccco2)[nH][nH]1	PfM18AAP inh-1 44 | PfM18AAP inh-2 inactive | CTSL1 counter inactive
CCOc1cc(C(C(=O)NCC2CCCO2)N(C(=O)Cn2nnc3ccccc32)c2ccc(NC(C)=O)cc2)ccc1O (centres undefined)	none (no result: DSG3 Ab inh)
CC1(OC(=O)c2ccc(Cl)nc2)C(=O)C=C2C=C3CCCN3C=C2C1=O (centres undefined)	none (no result: PfM18AAP inh-1)
CC(C)C1C(=O)N(Cc2cn(CCC3OCCO3)nn2)CCS(=O)(=O)N1Cc1ccc(-c2ccc(F)cc2)cc1 (centres undefined)	none (no result: PAFAH2 FP inh, PAFAH1B3 inh, PAFAH1B2 FP inh, PfM18AAP inh-1, pPAFAH inh)
Cc1c(C#N)c(O)n(CCO)c(=O)c1N=Nc1ccc(S(N)(=O)=O)cc1	PfM18AAP inh-1 35.5 | PfM18AAP inh-2 inactive | CTSL1 counter inactive
O=C(N/N=C/c1ccc(-c2ccc([N+](=O)[O-])cc2)o1)[C@H]1C[C@@H]1c1ccccc1	PfM18AAP inh-1 32 | PfM18AAP inh-2 inactive | CTSL1 counter inactive
Cc1ccc(C)c(NS(=O)(=O)c2ccc3[nH]c(=O)[nH]c3c2)c1	none
O=[N+]([O-])c1ccc(Nc2nc(N/N=C/c3cccc(F)c3)nc(N3CCCC3)n2)cc1	PfM18AAP inh-1 43.8 | PfM18AAP inh-2 inactive | CTSL1 counter inactive
COc1ccc(CNC(=O)C(c2ccco2)N(C(=O)c2snc(C(N)=O)c2N)c2ccccc2OC)cc1 (centres undefined)	none
O=C(CSc1nnc(NC(=O)c2ccccc2[N+](=O)[O-])s1)NC1CCCC1	none (no result: DSG3 Ab inh)
Cc1ccc(-c2nc3s/c(=C\c4ccco4)c(=O)n3n2)cc1	none
O=C(Nc1ccc(Cl)c(Cl)c1)Nn1cnnc1	PfM18AAP inh-1 76 (no result: pPAFAH inh) | PfM18AAP inh-2 71 | CTSL1 counter inactive
CN(C)C(=O)CCc1ccc2c3c([nH]c2c1)[C@]1(CCc2ccccc2)[C@@H](C(=O)N2CCCCC2)C[C@H](CC(=O)NCCCn2ccnc2)C(=O)N1CC3	none (no result: PfM18AAP inh-1)
Cc1cc(=O)[nH]c(N/N=C/c2ccc(OC(=O)c3ccco3)cc2)n1	none
CCOc1cc(/C=C2\SC(N)=NC2=O)ccc1O	PfM18AAP inh-1 38 | PfM18AAP inh-2 inactive | CTSL1 counter inactive
O=C(NNc1nccc(C(F)(F)F)n1)Nc1cccc(Cl)c1	PfM18AAP inh-1 46 | PfM18AAP inh-2 inactive | CTSL1 counter inactive
Cc1oc2c(O)c(O)ccc2c(=O)c1-c1ccc(Cl)cc1	PfM18AAP inh-1 43.9, pPAFAH inh 29.5 | PfM18AAP inh-2 inactive | CTSL1 counter inactive
CC1CCCCC1NC(=O)CCNS(=O)(=O)c1cc(Br)cnc1N (centres undefined)	none
COc1ccc(NC(=S)NCCN2CCC(C)CC2)cc1Cl	PfM18AAP inh-1 36 | PfM18AAP inh-2 inactive | CTSL1 counter inactive
O=[N+]([O-])c1ccc(SCc2ccco2)cc1N1CCOCC1	none
O=C(O)CSc1ncn[nH]1	PfM18AAP inh-1 85.9 (no result: DSG3 Ab inh) | PfM18AAP inh-2 98.0 | CTSL1 counter inactive
O=C(O)C1OC(Oc2cc3oc(-c4ccccc4)cc(=O)c3c(O)c2O)C(O)C(O)C1O (centres undefined)	PfM18AAP inh-1 44 | PfM18AAP inh-2 inactive | CTSL1 counter inactive
S=C(Nc1ccc(Oc2ccccc2)cc1)Nc1cccnc1	none
O=C(NC(=S)NCCN1CCOCC1)c1ccc(F)cc1	none
Cc1nc(=O)c(-c2ccccc2)c(C)n1-c1cccc(/C=C/C(=O)O)c1	none
Cc1cccc(C)c1NC(=O)CN(C)C(=O)CC1CC2CCC1C2 (centres undefined)	none (no result: PfM18AAP inh-1)
OCCNc1nc(Cl)nc(NCc2ccco2)n1	none
Cc1nc(N2C(=O)C(=O)/C(=C(/O)c3ccccc3)C2c2ccco2)sc1C (centres undefined)	PfM18AAP inh-1 37.6 | PfM18AAP inh-2 inactive | CTSL1 counter inactive
COc1ccc(S(=O)(=O)N2CC(C)N(C(=O)N3CCOCC3)C2)cc1 (centres undefined)	none
COc1ccc(S(=O)(=O)N2CCC(Cc3ccccc3)CC2)cc1NC(C)=O	none
CC(=O)c1c(C)[nH]c(C(=O)Nc2ccc(N3CCCCCC3)cc2)c1C	none (no result: PAFAH2 FP inh, PAFAH1B3 inh, PAFAH1B2 FP inh, PfM18AAP inh-1, pPAFAH inh)
CNC(=S)Nc1ccc(C23CC4CC(CC(C4)C2)C3)cc1	none
O=C(CCC(=O)N1CCN(c2ccc(O)cc2)CC1)c1cccs1	PfM18AAP inh-1 52.6 | PfM18AAP inh-2 inactive | CTSL1 counter inactive
O=C(Nc1cccc(C(F)(F)F)c1)Nn1cnnc1	PfM18AAP inh-1 70 (no result: pPAFAH inh) | PfM18AAP inh-2 64 | CTSL1 counter inactive
O=C(CNS(=O)(=O)c1ccccc1)OCC(=O)c1ccc([N+](=O)[O-])cc1	PfM18AAP inh-1 33 | PfM18AAP inh-2 inactive | CTSL1 counter inactive
CCN1/C(=C/c2ccc3cccc(C)c3[n+]2CC)Sc2ccccc21	none
O=C(NNc1nc2cc3c(cc2s1)OCCO3)c1ccccc1	PfM18AAP inh-1 54 | PfM18AAP inh-2 inactive | CTSL1 counter inactive
O=C1C=C(Nc2ccc(O)cc2)CC(c2ccco2)C1 (centres undefined)	PfM18AAP inh-1 42 | PfM18AAP inh-2 inactive | CTSL1 counter inactive
CCC(=O)c1cc(Br)ccc1OCC(=O)N1CCN(S(=O)(=O)c2ccccc2)CC1	none (no result: DSG3 Ab inh, PfM18AAP inh-1, pPAFAH inh)
CC(C)(C)OC(=O)C[C@@H]1C/C=C\C[C@@H](CC(=O)NCCO)C(=O)NC[C@@H](c2ccccc2)OC1=O	none (no result: PfM18AAP inh-1)
NC(=O)c1c(NC(NC(=O)c2ccco2)C(=O)c2ccc(Cl)cc2)sc2c1CCCC2 (centres undefined)	PfM18AAP inh-1 38.2 | PfM18AAP inh-2 inactive | CTSL1 counter inactive
COc1ccc(/C=C/C(=O)OCC(=O)N2c3ccccc3CC2C)cc1 (centres undefined)	none (no result: PAFAH2 FP inh, PAFAH1B3 inh, PAFAH1B2 FP inh, PfM18AAP inh-1, pPAFAH inh)
O=C(C1CCCN(Cc2ccccc2[N+](=O)[O-])C1)N1CCCCC1 (centres undefined)	none
Oc1ccccc1N=Cc1ccc[nH]1	PfM18AAP inh-1 35 | PfM18AAP inh-2 inactive | CTSL1 counter inactive
